Measured values reported in PubChem BioAssay AID2232 (The Scripps Research Institute Molecular Screening Center, 2010).
About 790 (72%) of roughly 1,100 compounds were called active. The set was probably picked from earlier hits. These entries were drawn from the full list. Values without a mark were called inactive.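 The calls were made as follows: active = mean inhibition across replicates above the hit cutoff set in the primary screen (cut at about 26% in these data); inactive = the rest.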

Biological target: Acyl-protein thioesterase 2 (Homo sapiens) (UniProt O95372)
Test: LYPLA2 inhibitors, retest, confirmation, counter-screen for PME1 inhibitor project, biochemical, fluorescence polarization, FP-Rh probe ABPP (AID 2232);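 also: blocked labeling of the enzyme by serine hydrolase FP-Rh probe lowers polarization; 0% = enzyme with DMSO and 100% = wells lacking LYPLA2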
Details: recombinant LYPLA2, FP-Rh probe fluorescence polarization; at 5.9 µM; hits give high values

Acyl-protein thioesterase 2 (Homo sapiens), sequence (O95372 whole entry, looked up): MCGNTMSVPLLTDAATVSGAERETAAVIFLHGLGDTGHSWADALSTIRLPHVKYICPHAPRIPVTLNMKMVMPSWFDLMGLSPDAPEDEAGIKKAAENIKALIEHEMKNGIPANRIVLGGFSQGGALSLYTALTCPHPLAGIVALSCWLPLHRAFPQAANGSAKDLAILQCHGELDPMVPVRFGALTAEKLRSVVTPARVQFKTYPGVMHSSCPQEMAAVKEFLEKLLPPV

SMILES	inhibition
CC(=O)N1c2ccc(S(=O)(=O)N3CCC(C(=O)N4CCN(c5ccccc5)CC4)CC3)cc2CC1C (stereo not drawn)	47.4% (active)
CCC(=C/c1sc2ccc3ccccc3c2[n+]1C)/C=C1\Sc2ccc3ccccc3c2N1C	0.49%
CCN(CC)C(=O)CC1(c2ccccc2OC)CCOC(C(C)C)C1 (stereo not drawn)	4.28%
O=[N+]([O-])c1ccc(N2CCN(CC(O)COc3ccccc3)CC2)cc1 (stereo not drawn)	29.1% (active)
O=C(Cc1ccc(-n2c(=O)[nH]c3ccccc3c2=O)cc1)N1CCN(c2cccc(Cl)c2)CC1	48.3% (active)
N#Cc1ccc(C2=CC(=O)C[C@H](c3ccc(Cl)cc3)C2)cc1	42% (active)
O=C(Nc1ccc(N2CCN(C(=O)c3ccccc3)CC2)c(Cl)c1)c1cccnc1	27% (active)
CCCCCCOc1ccc(OC(=O)c2cccnc2)cc1	59.1% (active)
Cc1cc(C)c(C#N)c(SCc2[nH]nc3c2C(c2ccccc2)C(C#N)=C(N)O3)n1 (stereo not drawn)	48.2% (active)
O=C(CCCN1C(=O)c2cccc3cccc(c23)C1=O)N1CCN(Cc2ccc3c(c2)OCO3)CC1	55.4% (active)
N#Cc1cc([N+](=O)[O-])ccc1Oc1cccc(/C=N/NC(=O)c2ccc(Cl)cc2)c1	15.7%
COc1ccccc1C(=O)NC(CCSC)C(=O)N1CCN(C/C=C/c2ccccc2)CC1 (stereo not drawn)	31.7% (active)
O=C(CC1SC(N2CCCC2)=NC1=O)Nc1ccc(C(=O)NCCc2ccc(F)cc2)cc1 (stereo not drawn)	43.7% (active)
Cc1ccc(/C=N/NC(=O)C(NC(=O)c2ccccc2)c2n[nH]c(=O)c3ccccc23)cc1 (stereo not drawn)	56.2% (active)
CN(CCc1ccccn1)C(=O)c1ccc(OC2CCN(CCc3ccccc3)CC2)cc1	21.1%
Cc1cc(OCCCN2CCN(Cc3ccccc3)CC2)ccc1[N+](=O)[O-]	40.4% (active)
Cc1nn2c(=O)cc(COC(=O)c3ccc(NC(=O)C(C)(C)C)cc3)nc2s1	27.5% (active)
CCN(CC)c1ccc(C(=O)NNC(=O)CCc2nc3ccccc3c(=O)[nH]2)cc1	1.17%
O=C(COc1ccc(NC(=O)c2ccccc2[N+](=O)[O-])cc1)c1ccc(F)cc1	34.8% (active)
Cc1nn(Cc2ccccc2)c(C)c1CNC(=O)c1ccc(F)c(S(=O)(=O)N2CCOCC2)c1	-0.54%
CCc1ccc(NC(=O)c2ccc(Cn3cc([N+](=O)[O-])cn3)cc2)cc1	19.7%
O=C(COc1ccc(Cl)cc1)N1CCN(c2cccc(C(F)(F)F)c2)CC1	63.1% (active)
O=C1C2CCCN2C(=O)N1CCCCN1CCN(c2cccc(C(F)(F)F)c2)CC1 (stereo not drawn)	55.6% (active)
COc1ccc(N2CC(C(=O)NCCN3C(=O)S/C(=C\c4cccnc4)C3=O)CC2=O)c(OC)c1 (stereo not drawn)	6.43%

SMILES	inhibition
CSc1cccc(NC(=O)CN2C(=O)COc3ccc(S(=O)(=O)N4CCOCC4)cc32)c1	33.8% (active)
COCCOC(=O)c1sc(=S)n(CCOC)c1N	21.3%
Cc1ccc(N2CCN(C3=NC(=O)/C(=C\c4cccs4)S3)CC2)cc1	56.2% (active)
CCCCCC1CCC(c2nnc(SCC(C)=O)o2)CC1 (stereo not drawn)	37.8% (active)
O=C(Nc1ccc(N2CCN(C(=O)c3cccs3)CC2)cc1)c1cccnc1Cl	37.2% (active)
COc1ccc(C(C#N)Nc2ccc(C)cc2)cc1 (stereo not drawn)	3.09%
Cc1nc([N+](=O)[O-])cn1CC(=O)Nc1ccc2c(c1)OCO2	26.8% (active)
O=C(c1cc(-c2ccc(Cl)cc2)on1)N1CCN(c2ccccc2)CC1	2.82%
CCC(CC)COC(=O)C1=C(C)NC(=O)NC1c1ccc([N+](=O)[O-])cc1 (stereo not drawn)	48.5% (active)
COc1ccc(-c2nc(CS(=O)CC(=O)NCc3ccccn3)c(C)o2)cc1 (stereo not drawn)	9.85%
CCC(=O)c1ccc(OCC(O)CN2CCN(c3cccc(C(F)(F)F)c3)CC2)cc1 (stereo not drawn)	62.3% (active)
CC(=O)c1ccc(N2CCN(C(=O)C3CCN(S(=O)(=O)c4ccc5c(c4)CC(C)N5C(=O)C4CC4)CC3)CC2)cc1 (stereo not drawn)	72% (active)
COc1ccc(N2CCN(C(=O)c3ccc(N4CCCCS4(=O)=O)cc3)CC2)cc1	56.2% (active)
O=C(CCCN1C(=O)CSc2ncccc21)N1CCN(c2cccc(C(F)(F)F)c2)CC1	60.9% (active)
CCOc1ccc(C(=O)NC(=S)Nc2ccc(N3CCOCC3)c(Cl)c2)cc1[N+](=O)[O-]	21.8%
Cc1nc([N+](=O)[O-])cn1CC(=O)Nc1ccc(Cl)cc1	34.4% (active)
Cc1cccc(OCC(O)CN2CCN(CCN3C(=O)c4cccc5cccc(c45)C3=O)CC2)c1C (stereo not drawn)	42.9% (active)
Cc1ccc(C(c2sc3nc(C)nn3c2O)N2CCN(c3ccc(F)cc3)CC2)cc1 (stereo not drawn)	30% (active)
COc1ccc(CCNc2nc(-c3cccc(NC(C)=O)c3)cs2)cc1OC	3.07%
O=[N+]([O-])c1ccc(Oc2ccc(F)cc2Br)c2ccncc12	33.5% (active)
Cc1c(C)c2ccc(OCC(=O)N3CCN(c4cccc(Cl)c4)CC3)cc2oc1=O	45.7% (active)
CCOC(=O)c1cc2cc(-c3c(C(=O)OCC)oc4cc(O)cc(O)c4c3=O)ccc2o1	36.7% (active)
Nc1[nH][nH]c(=O)c1N=Nc1ccc2c(c1)OCO2	1.18%
O=C(c1ccco1)N1CCN(C(=S)Nc2cc(F)cc(F)c2)CC1	44.1% (active)
